# Assay outcomes deposited in PubChem by National Center for Advancing Translational Sciences (NCATS).
# Hits are enriched below; roughly 11% of the tested compounds scored in any of these assays.
# L3MBTL1 block: L3MBTL1 (human) inhibition; Potency, µM (top dose mostly 57.1 µM), for inactives: at the top dose activity, negative = inhibition, hits mostly inhibitors; AID 485360; 230,000 compounds, 0.66% hits; AlphaScreen L3MBTL1–H3K9me1 peptide binding; also: potency is read from the fitted curve at half-maximal effect; % is scaled to controls: 0 for no effect and ±100 for the full control effect; nearly all actives have a fitted effect of over 60% in size
#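 AlphaScreen assay: L3MBTL1 (50 nM final) was preincubated 30 min at room temperature with biotinylated H3(1-15)K9me1 peptide (75 nM final), then 30 min with library compounds; streptavidin donor and nickel chelate acceptor beads (10 ug/mL final) added, 30 min dark.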
# JMJD2A Tudor: inhibitors of human JMJD2A Tudor domain; Potency, µM (doses to about 114 µM), for the others: at the highest dose activity change, negative = inhibition, actives largely listed as inhibitors; AlphaScreen JMJD2A-Tudor / H3K4me3 peptide binding; O75164; 390,000 compounds, 4.4% hits; AID 504339; also: potency is read from the fitted curve at half-maximal effect; % is scaled to controls: 0 for no effect and ±100 for the full control effect; nearly all actives have a fitted effect of over 50% in size
# Target sequence (O75164 whole entry, looked up, the tested form may be a part): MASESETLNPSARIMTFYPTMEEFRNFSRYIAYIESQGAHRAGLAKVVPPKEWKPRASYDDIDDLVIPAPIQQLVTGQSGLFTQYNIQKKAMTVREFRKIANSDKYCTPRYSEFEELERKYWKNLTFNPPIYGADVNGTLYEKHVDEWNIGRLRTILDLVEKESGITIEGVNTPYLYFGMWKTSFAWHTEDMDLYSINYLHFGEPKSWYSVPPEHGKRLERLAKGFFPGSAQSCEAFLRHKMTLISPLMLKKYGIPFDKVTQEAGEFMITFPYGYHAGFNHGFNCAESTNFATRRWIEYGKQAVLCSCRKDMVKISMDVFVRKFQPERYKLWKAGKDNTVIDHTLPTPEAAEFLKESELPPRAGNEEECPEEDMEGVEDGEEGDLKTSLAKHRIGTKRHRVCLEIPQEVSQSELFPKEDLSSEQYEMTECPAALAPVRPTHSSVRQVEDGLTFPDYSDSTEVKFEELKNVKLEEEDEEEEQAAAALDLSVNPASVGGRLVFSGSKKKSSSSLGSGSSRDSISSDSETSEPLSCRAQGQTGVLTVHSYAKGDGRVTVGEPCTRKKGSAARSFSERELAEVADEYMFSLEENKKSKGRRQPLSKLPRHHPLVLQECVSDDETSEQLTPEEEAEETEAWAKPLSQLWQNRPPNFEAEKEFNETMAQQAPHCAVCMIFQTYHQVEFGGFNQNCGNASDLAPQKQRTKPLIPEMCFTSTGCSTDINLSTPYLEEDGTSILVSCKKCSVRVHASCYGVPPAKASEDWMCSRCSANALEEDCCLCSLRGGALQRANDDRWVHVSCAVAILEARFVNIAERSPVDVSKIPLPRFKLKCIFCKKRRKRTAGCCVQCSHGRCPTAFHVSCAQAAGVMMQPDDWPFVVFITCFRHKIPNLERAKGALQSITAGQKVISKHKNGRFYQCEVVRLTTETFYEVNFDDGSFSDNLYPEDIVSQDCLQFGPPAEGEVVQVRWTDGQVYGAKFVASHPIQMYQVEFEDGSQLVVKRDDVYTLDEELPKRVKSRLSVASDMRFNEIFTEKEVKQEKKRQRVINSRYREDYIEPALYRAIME
# PI5P4K alpha inh: PI5P4K alpha (human) kinase inhibition | P48426 | PI5P4Kalpha enzyme, ADP-Glo luminescence, 60 min; active compounds read low | max response, % | 330,000 compounds, 1.2% hits; active = max response of -50% or lower; inconclusive = between -30% and -50%; inactive = -30% or higher; also: value at the top dose of about 77 µM; % is scaled to controls: 0 for no effect and ±100 for the full control effect
#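 Single end-point luminescence (ADP-Glo) quantified ADP from PI5P4Kalpha turnover; ATP 5 microM final, 1 h at RT, 0.1% CHAPS and 0.28 mM EGTA in HEPES pH 7.4.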
# HP1b chromo inh: inhibitors of HP1-beta chromodomain binding to methylated histone tails; AlphaScreen HP1-beta / biotin-H3K9me3 peptide binding; P83916; Potency, µM (top dose mostly 114 µM), for the others: at the top dose activity change, negative = inhibition, hits mostly inhibitors; 390,000 compounds, 0.56% hits; AID 540317; also: potency is read from the fitted curve at half-maximal effect; nearly all actives have a fitted effect of over 70% in size
#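 Compound inhibition of the preformed complex between 50 nM HP1-beta and 50 nM biotinylated H3K9me3 peptide was read by AlphaScreen. Buffer was PBS pH 7.4 with 0.01% Tween-20. Incubations ran 30 min at room temperature, with 10 ug/mL donor/acceptor beads.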
# G9a inh: blocks human histone lysine methyltransferase G9a. Q96KQ7. G9a H3K9 monomethylation, AlphaScreen, 2 h. Potency, µM (titrated, usually from 102 µM), for inactives: top-dose activity, negative = inhibition, actives largely listed as inhibitors. 350,000 compounds, 8.8% hits; also: potency is read from the fitted curve at half-maximal effect; % is scaled to controls: 0 for no effect and ±100 for the full control effect; nearly all actives have a fitted effect of over 75% in size
#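 Enzyme 20 nM + cpd, 15 min RT; add b-H3K9 pep 500 nM / SAM 20 uM; 2 h RT; anti-H3K9me1 Ab 0.5 ug/mL + SA donor / anti-rabbit acceptor beads 20 ug/mL each, 10 min; AlphaScreen read.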
# BAZ2B block: BAZ2B (human) inhibition. Potency, µM (top dose mostly 114 µM), for the others: top-dose activity change, negative = inhibition, usual class: inhibitors. 360,000 compounds, 4.4% hits. AID 504333. Q9UIF8. AlphaScreen BAZ2B-H3K14Ac peptide displacement; also: potency is read from the fitted curve at half-maximal effect; % is scaled to controls: 0 for no effect and ±100 for the full control effect; nearly all actives have a fitted effect of over 60% in size
#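 Multi-concentration screen (max 110 uM) measuring displacement of acetylated histone H3 peptide from BAZ2B by AlphaScreen, using 50 nM protein, 50 nM peptide and 10 ug/mL streptavidin donor plus Ni-chelate acceptor beads.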
# * hit, by the source's call; ? = inconclusive; . = no result shown; [ ] = dose if it differs, or a comment. Unless noted, calls follow the shape of the dose curve; as a rule, active = well fitted inhibition curve with a large enough effect; inconclusive = small, poorly fitted or top-dose-only effect; inactive = no such curve, though single readings can be large or run the other way.
SMILES,L3MBTL1 block,JMJD2A Tudor,PI5P4K alpha inh,HP1b chromo inh,G9a inh,BAZ2B block
O=C(O)CC1S/C(=N/N=C/c2ccccn2)NC1=O (centres undefined),-11.4%,79.4µM*,-9.8,58.7%,-4.2%,44.7µM*
COc1ccccc1S(=O)(=O)Cc1ccc(C(=O)NCCN2CCCCCC2)o1,5.2%,-26.1%,-2.2,53.1%,50.1µM*,5.6%
O=C(c1ccc([N+](=O)[O-])cc1)N1CCSC1c1ccc(Br)cc1 (centres undefined),.,-12.0%[11.4 µM],5.5,15.8µM*,?,?
COc1ccc(C(=O)O)cc1COc1ccc(NC(C)=O)cc1,.,-2.0%,.,.,.,.
Cc1ccc(S(=O)(=O)Cn2nnnc2C(C(C)C)N2CCC(O)CC2)cc1 (centres undefined),.,-6.3%,0.6,50.5%,8.5%,-3.5%
COc1ccc(C(=S)N2CCN(S(=O)(=O)c3ccccc3)CC2)cc1,.,24.1%,7.9,58.4%,12.7%,-22.9%
Cc1ccc(N(C)C(=O)CN2C(=O)CCc3cc(S(=O)(=O)N4CCOCC4)ccc32)cc1,.,-13.9%,.,21.4%,?,?
CCOC(=O)C(Cc1ccccc1)C(=O)Nc1ccc(NC(=O)C(Cc2ccccc2)C(=O)OCC)cc1 (centres undefined),-3.4%,-1.0%,-4.7,36.8%,-33.0%[59 µM],-2.8%
c1ccc2c(c1)ncc1cccn12,2.3%,-12.5%,.,19.5%,24.3%[59 µM],8.0%
CC(Sc1nc2ccccc2[nH]1)C(=O)O (centres undefined),.,-28.5%,-6.3,9.4%,0.9%[12.7 µM],2.6%
Cc1ccc(CNC(=O)c2cn(C3CCCCC3)c(=O)c3c2c2ccccc2n3C)o1,.,-33.8%,-15.9,-2.4%,50.1µM*,-31.6%
O=C(c1cccnc1)N1CCN(C(=O)c2cccc(Cl)c2)CC1,-0.1%,-2.8%,2.3,64.9%,.,2.9%
C/C=C/c1ccc(OCC(=O)Nc2cc(S(=O)(=O)N3CCOCC3)ccc2N2CCCC2)c(OC)c1,-0.2%,-27.6%,-2.8,-11.9%,50.1µM*,-8.0%
CC(C)c1nn2c(=O)cc(COC(=O)C3CCCCC3)nc2s1,.,-8.7%,.,27.8%,11.8%[59 µM],-2.9%
COc1ccc(C2C(C(N)=O)=C(C)Nc3nc(SCc4ccccc4Cl)nn32)cc1OC (centres undefined),.,-16.0%,.,16.8%,12.1%[59 µM],5.7%
Cc1cccc2c(=O)cc(CSCC(=O)Nc3ccc(Cl)cc3)[nH]c12,.,-24.7%,.,55.9%[57 µM],0.8%[59 µM],-15.2%
Cc1c(C(=O)N/N=C/c2cccnc2)sc(N)c1C#N,.,4.2%,-19.3,28.0%,-0.3%,-1.2%
CCOc1cc(CN2CCN(c3ncccn3)CC2)ccc1OC,19.7%,2.82µM*,-8.2,?,.,79.4µM*
Cc1ccc(COc2ccsc2-c2n[nH]c(=S)n2C)cc1,-0.5%,4.2%,-4.5,35.9%,.,?
O=C(O)c1ccc(N=Nc2c(O)ccc3ncccc23)cc1,.,7.94µM*,?,?,10µM*,1.58µM*
NC(=O)c1ccc(NC(=O)CN2CCN(S(=O)(=O)c3ccc4c(c3)OCCO4)CC2)cc1,-5.8%,-6.5%,-4.7,22.3%,10.3%[2.33 µM],4.7%
CCC(CC)C(=O)N1CCN(c2ccccc2)CC1,1.0%,-16.7%,-1.9,35.1%,79.4µM*,-17.0%
COc1cccc(S(=O)(=O)NCc2ccc(C(=O)NCc3ccco3)cc2)c1,-11.5%,-33.1%,.,-4.7%,44.7µM*,-7.8%
COc1ccc(-c2noc(Cn3c(=O)c4ccccc4n(CC(=O)Nc4cccc(C(F)(F)F)c4)c3=O)n2)cc1,.,-12.4%,.,39.9%,-1.8%[59 µM],-12.5%
O=C(c1c(F)c(F)c(F)c(F)c1F)N1CCc2ccccc21,.,56.2µM*,-6.7,-13.0%,.,.
SMILES,L3MBTL1 block,JMJD2A Tudor,PI5P4K alpha inh,HP1b chromo inh,G9a inh,BAZ2B block
Cc1ccc(N(CC(=O)Nc2cccc(Cl)c2C)S(=O)(=O)c2c(C)noc2C)cc1,.,0.0%,.,35.0%,16.3%[59 µM],.
Cc1ccc(C)n1-c1nnc(N2CCCC(C(=O)NCc3cccc(Cl)c3)C2)s1 (centres undefined),.,-19.5%,.,23.6%,2.2%[59 µM],-14.3%
CC(C)(C)Sc1ccc2nc3c(n2c1)CCCC3,-6.2%,-29.8%,-1.5,3.9%,50.1µM*,?
CCCS(=O)(=O)N1CCN(Cc2ccccc2OCC)CC1,-2.1%,2.82µM*,0.8,?,?,?
Cc1ccc(-c2nc(-c3cc4cccc(OCc5cccc(F)c5)c4oc3=O)no2)cc1,.,-25.6%,.,33.5%,4.9%[59 µM],0.7%
C/C(=N\Nc1ncnc2sc(C)c(C)c12)c1ccccn1,.,31.6µM*,0.1,9.5%[57 µM],25.1µM*,7.08µM*
COc1cc([N+](=O)[O-])cc(/C=N/NC(=O)C(O)(c2ccccc2)c2ccccc2)c1O,-6.5%,-27.8%,0.6,18.4%,-3.3%,?
CCOC(=O)C(=O)C1=CN(Cc2ccccc2)C=C(C#N)C1,.,-5.6%,-1.4,21.9%,?,6.2%
COc1ccc(N=C2SC(CC(=O)Nc3ccccc3)C(=O)N2Cc2ccccn2)cc1 (centres undefined),-29.7%,-33.3%,-8.3,26.7%,50.1µM*,?
CC1CCN(C(=O)CC2C(=O)Nc3c2c(=O)n(C)c(=O)n3Cc2ccccc2)CC1 (centres undefined),47.1%,-6.0%,.,18.1%,8.91µM*,23.1%
Cc1ccc(NCN2C(=O)C3C4C=CC(C4)C3C2=O)cc1 (centres undefined),4.1%,17.8µM*,?,-8.1%,7.0%,8.9%
Cc1ccc(CCNC(=O)c2c3c(nc4ccccc24)C(=O)N(C2CCCCC2)C3)cc1,.,-16.0%,.,33.7%,4.4%[59 µM],-10.1%
O=C1NC(=S)SC1=Cc1ccc(Cl)cc1,.,?,-51.0*,-25.9%,.,.
CC1CCCCN1C(=O)CSc1c2c(nc3cc(Cl)ccc13)CCCC2 (centres undefined),.,-7.9%,.,63.4%,-1.3%[59 µM],-4.5%
O=C(c1ccc(F)cc1F)N(Cc1ccccn1)Cc1ccco1,-2.8%,?,.,22.8%,22.4µM*,?
Cc1ccccc1Cn1c(Oc2ccccc2F)nc2c1c(=O)n(C)c(=O)n2C,.,-12.8%,.,33.8%,-3.5%[59 µM],-6.7%
Cc1ccc(-n2c(=O)cc(N3CCN(c4ccccc4Cl)CC3)[nH]c2=O)cc1,.,-11.0%,.,6.2%[57 µM],1.6%[59 µM],1.6%
O=C(CN1CCN(S(=O)(=O)c2ccc(F)cc2)CC1)c1ccc(O)c(O)c1,.,?,-4.0,18.0%,20µM*,?
Cc1ccccc1NNC(N)=S,23.6%,-15.5%,-26.0,9.6%,11.2µM*,-17.1%
COc1ccc(C2=CC(c3c(C)nn(-c4ccccc4)c3Cl)n3nnnc3N2)cc1OC (centres undefined),-2.4%,?,-5.6,4.5%,44.7µM*,-25.0%
